Screening data as filed in PubChem.
Shown are actives, neighbours in structure and some others; about 11% of the full set was active somewhere.
USP30 inh – blocks human USP30 ubiquitin-rhodamine cleavage. Q70CQ3. 47,000 tested, 5.3% active. inhibition, % at 25 µM. purified USP30, Ub-rhodamine cleavage fluorescence. AID 1645860
USP17 inh – inhibitors of human USP17 deubiquitinase; A8MUK1; purified USP17, Ub-rhodamine cleavage fluorescence, 3 h; inhibition, % at 50 µM; 47,000 tested, 6.5% active; AID 1645855
USP28 inh – human USP28 deubiquitinase inhibition; purified USP28, Ub-rhodamine cleavage fluorescence, 30 min; inhibition, % at 25 µM; 47,000 tested, 3% active; AID 1645857
Target sequence (Q96RU2 whole entry, looked up): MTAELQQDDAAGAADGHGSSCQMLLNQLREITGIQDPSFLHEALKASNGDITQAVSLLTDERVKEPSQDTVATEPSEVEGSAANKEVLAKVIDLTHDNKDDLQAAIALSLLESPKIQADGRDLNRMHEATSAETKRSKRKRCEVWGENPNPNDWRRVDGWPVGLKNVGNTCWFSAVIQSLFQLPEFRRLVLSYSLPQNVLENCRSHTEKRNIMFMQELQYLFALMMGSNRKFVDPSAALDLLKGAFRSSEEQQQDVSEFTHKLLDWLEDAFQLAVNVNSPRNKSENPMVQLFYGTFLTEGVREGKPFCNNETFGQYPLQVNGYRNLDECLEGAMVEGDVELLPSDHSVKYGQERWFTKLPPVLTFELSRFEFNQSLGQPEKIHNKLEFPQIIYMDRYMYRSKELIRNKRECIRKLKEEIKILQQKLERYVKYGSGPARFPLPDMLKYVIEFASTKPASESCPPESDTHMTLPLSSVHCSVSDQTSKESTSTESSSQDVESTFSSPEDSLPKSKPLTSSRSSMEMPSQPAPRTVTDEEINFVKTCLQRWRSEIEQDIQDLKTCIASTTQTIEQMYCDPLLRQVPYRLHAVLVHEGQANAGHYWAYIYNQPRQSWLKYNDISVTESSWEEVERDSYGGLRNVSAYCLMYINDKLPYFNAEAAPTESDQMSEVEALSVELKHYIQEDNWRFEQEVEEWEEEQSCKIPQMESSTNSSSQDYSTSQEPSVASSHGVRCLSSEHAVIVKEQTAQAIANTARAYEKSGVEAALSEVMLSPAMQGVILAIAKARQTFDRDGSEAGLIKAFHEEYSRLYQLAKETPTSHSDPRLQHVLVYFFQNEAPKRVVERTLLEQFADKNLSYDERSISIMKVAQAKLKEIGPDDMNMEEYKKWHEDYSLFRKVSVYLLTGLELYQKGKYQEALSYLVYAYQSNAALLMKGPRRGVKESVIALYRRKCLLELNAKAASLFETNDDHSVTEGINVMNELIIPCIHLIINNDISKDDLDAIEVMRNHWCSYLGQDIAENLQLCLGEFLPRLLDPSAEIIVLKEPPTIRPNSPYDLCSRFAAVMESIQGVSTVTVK
OTUD3 inh – blocks human OTUD3 ubiquitin-rhodamine cleavage | 47,000 tested, 0.7% active | Q5T2D3 | purified OTUD3, Ub-rhodamine fluorescence, 2 h | inhibition, % at 25 µM
An asterisk follows results filed as active; nt = not tested or not shown. Rule as the data show it: active = inhibition above about 30%; inactive = the rest.

SMILES	USP30 inh	USP17 inh	USP28 inh	OTUD3 inh
CS(=O)(=O)c1ccccc1C(=O)NCCC(c1ccccc1)c1ccccc1	21.4	-0.6	2.6	0.1
O=C(NC1CCOCC1)c1cnc2n1CC(c1cccc(C(F)(F)F)c1)CC2 (stereo not drawn)	-7.0	-11.0	-2.6	-17.6
N#Cc1ccc(NC(=O)Nc2cccn(Cc3c(F)cccc3Cl)c2=O)cc1	-26.9	78.0*	41.3*	-10.0
COc1ccc(CCNC(=O)Cn2c(=O)c3sccc3n(Cc3ccccc3C#N)c2=O)cc1OC	23.9	11.8	11.6	17.1
Cn1c(=O)c2c(nc3n(-c4ccccc4F)c(-c4ccccc4)cn23)n(C)c1=O	72.4*	39.0*	1.6	2.7
O=C(CCn1c(=O)[nH]c2ccccc2c1=O)N1CCN(c2ccc(F)cc2)CC1	-14.7	-12.1	-8.8	-2.5
COc1cccc(-c2cncc(C3CCN(C(=O)c4ccn[nH]4)CC3)n2)c1	17.9	3.0	1.1	10.0
COc1ccc(NC(=O)CCc2c(C)c3c(C)nn(-c4ccccc4)c3n(C)c2=O)c(OC)c1	30.2*	-2.9	-1.5	-1.8
CCCNc1nc(N2CCN(C3CCCCC3)CC2)nc2c1cnn2C	-14.7	-16.3	-7.9	-11.0
C=C(NC(=O)C(=C)NC(=O)c1csc(C2=N[C@@H]3c4csc(n4)[C@H]4NC(=O)c5csc(n5)[C@H]([C@](C)(O)[C@@H](C)O)NC(=O)[C@H]5CSC(=N5)/C(=C/C)NC(=O)C([C@@H](C)O)NC(=O)c5csc(n5)C3(CC2)NC(=O)[C@H](C)NC(=O)C(=C)NC(=O)[C@H](C)NC(=O)C([C@@H](C)CC)N[C@@H]2C=Cc3c(C(C)O)cc(nc3[C@H]2O)C(=O)OC4C)n1)C(N)=O (stereo partly drawn)	-132.6	54.3*	-13.1	-28.6
Cc1c(-c2noc(-c3ccncc3)n2)nnn1-c1ccccc1	31.2*	29.7	10.2	5.6
CC(=O)Nc1c(-c2ccc3c(c2)OCO3)c(=O)c2ccccc2n1C	48.9*	12.0	4.7	7.4
Fc1ccc(Cl)cc1-c1nnc(-c2ccc(-n3ccnc3)nc2)o1	46.3*	48.4*	16.1	18.7
CCc1cccc(NC(=O)Cn2c(=O)nc(N3CCCCC3)c3ccccc32)c1	9.0	42.9*	8.4	4.6
Cc1cc(C)nc(SCc2cc(=O)n3[nH]c(C)c(-c4ccccc4)c3n2)n1	46.2*	-4.7	22.6	14.0
C[C@@H](NC(=O)Cc1ccc(F)cc1)c1nc2cc(-c3ccccc3F)ncn2n1	8.3	16.0	0.8	-5.4
CCn1cc(C(=O)N2CCOC(c3cc(NC)cc(C)n3)C2)cn1 (stereo not drawn)	13.9	-7.7	-2.7	-2.6
CNC(=O)c1cc2nc(N(C)C)n(-c3ccc(F)cc3)c2s1	-2.9	70.8*	45.5*	2.7
Cc1ccc(NC(=O)Cn2c(=O)n(CCC(=O)NCCc3ccccc3)c(=O)c3ccccc32)cc1C	13.4	11.2	0.0	12.7
COc1ccccc1-c1nc(-c2cn(-c3ccc(F)cc3)nn2)no1	40.7*	30.9*	12.9	8.3
N#Cc1ccc(-c2ccc(OCC(=O)Nc3ccc4c(c3)OCO4)cc2)cc1	28.6	55.5*	3.7	-2.7
O=S(=O)(Nc1ccc(O)cc1)c1ccc2oc3ccc(S(=O)(=O)Nc4ccc(O)cc4)cc3c2c1	34.1*	54.5*	22.9	4.0
Cc1ccccc1NC(=O)Cn1cc(-c2nc(C3CC3)no2)ccc1=O	70.5*	13.2	-3.3	2.7
Cc1cc(NC(=O)COc2cccc(C(F)(F)F)c2)no1	12.7	48.1*	8.1	11.9
O=C1CCSc2ccc(Cl)cc2N1Cc1cccc(F)c1	34.3*	17.7	36.6*	15.4
SMILES	USP30 inh	USP17 inh	USP28 inh	OTUD3 inh
COc1ccc(-c2cc(C(=O)Nc3n[nH]c4nc(C)ccc34)[nH]n2)c(OC)c1	4.1	31.8*	4.1	2.3
COc1ccccc1N1CCN(S(=O)(=O)c2cc3c(cc2C)NC(=O)CO3)CC1	-18.9	-6.4	-13.4	-16.5
CCN(CC)c1ccc2ccc(C(=O)N3CCN(c4ccncc4)CC3)cn12	35.6*	-10.5	19.1	12.3
COc1ccc(NC(=O)CSc2nnc(N3CCOCC3)c3ccccc23)cc1	-164.2	11.0	17.7	10.8
CN(C)c1nc2cc(C(=O)N3CCCC3)sc2n1-c1ccccc1	5.5	12.2	4.1	1.9
COc1cccc(CNC(=O)Cc2c(C)n[nH]c2C)c1	-5.8	nt	-6.7	-7.6
O=C(Nc1ccc(Cl)cc1F)c1cc(-c2cccnc2)n[nH]1	40.5*	28.3	11.8	5.3
CCn1c(CSc2nc3ccccc3c(=O)n2-c2ccc(OC)c(OC)c2)nc2cc(C(=O)O)ccc21	1.7	-2.1	9.2	1.2
CCc1ccc(NC(=O)COC(=O)C2CC(=O)N(c3ccc(F)cc3)C2)cc1 (stereo not drawn)	13.7	12.7	25.2	3.7
COc1ccc(-c2cnnn2-c2ccc(NC(=O)c3ccc(S(=O)(=O)N(C)C)cc3)cc2)cc1OC	29.8	14.9	8.2	10.6
COC(=O)CN1c2ccccc2NC2=C(C(=O)CC(C)(C)C2)C1c1cccs1 (stereo not drawn)	30.9*	2.3	9.1	9.8
CC(=O)Nc1cc(C(=O)NC2CCCCC2)c2ccc(C)nc2c1	-219.2	-37.2	-30.9	-37.5
